# Test results published in ChEMBL document CHEMBL3988442, “University of Dundee, Small-Polar-MMV Screening Library” (2021).
# Hit rate of the full screen: of about 48,000 compounds, about 13,000 (27%) showed an effect of 50% or more. This is one part of the list.
# System: Wolbachia pipientis
# Test: Anti-Wolbachia Cell-Based Screen
# Assay type: functional
# Design: scale not given: in the data most compounds retested in dose-response had high values
# Conditions: 5 µM
row,Compound,Percent Effect [%]
1,CC(C)(C)NC(=O)Cn1nc(C2CC2)cc(C(F)(F)F)c1=O,-6.94
2,COCC1CN(c2ncc(F)cn2)Cc2cnn(C)c21.O=C(O)C(F)(F)F.O=C(O)C(F)(F)F (stereo not given),94.8
3,Cc1nnc2n1CCN(C(=O)CN1C(=O)CSc3ccccc31)C2,-16.29
4,CN1CC(=O)N(c2cccnc2)CC12CCN(C(=O)C1CCCCC1)C2.O=C(O)C(F)(F)F.O=C(O)C(F)(F)F (stereo not given),-22.33
5,CCCC(Cn1cnc(-c2ccccc2)c1-c1cncn1CC)N(C)C (stereo not given),8.465
6,CCCc1noc(CCC(=O)Nc2cc(C(F)(F)F)c[nH]c2=O)n1,-8.892
7,COc1ncc(CN2CCC3(CCCN(CC4CCCCC4)C3)C2)cn1 (stereo not given),96.23
8,CCC(CO)N(Cc1cccc(O)c1)Cc1ccccc1C (stereo not given),-1.955
9,O=C(CSCC1CC1)N1CCCC(c2nccn2Cc2ccncc2)C1 (stereo not given),26.77
10,CCCc1cc(CNC2CCN(c3nc4ccccc4s3)CC2)on1,114.2
11,CC(c1ccccc1)N(C)C(=O)CN1CCN(c2cnccn2)CC1 (stereo not given),-4.354
12,Cc1cc(C[C@@H]2COC[C@H]2NCc2ccc(Br)s2)on1.O=C(O)CC(O)(CC(=O)O)C(=O)O,-4.105
13,Cc1csc(CN(C)C(=O)c2cccc(CCC(C)(C)O)c2)n1,-10.56
14,Cc1ccc(NC(=O)NC(C)Cn2cccn2)cc1 (stereo not given),-6.589
15,CC(C)n1ccnc1C1CCN(C(=O)c2ccccc2N(C)C)CC1,-47.93
16,CN(C)c1ncc(I)c(C2CCCN2S(C)(=O)=O)n1 (stereo not given),113.9
17,Cc1cccnc1[C@H](C)Nc1nc(-c2cccnc2)nc2c1CNC2,-9.004
18,O=C(CNc1cc(Br)ccc1Br)NC1CCS(=O)(=O)C1 (stereo not given),-18.44
19,COc1ccccc1CNC(=O)C(C)N1CC(n2nc(C)cc2C)C1 (stereo not given),-6.868
20,O=C(O)C(F)(F)F.O=C(c1cccnc1)N1C[C@@H](c2ccccc2)[C@@]2(CCNC2=O)C1,-21.16
21,Cc1cc(N2CCCC2c2nnc3n2CCCCC3)nc(N)n1 (stereo not given),170
22,CC(C)CC(=O)N1CC[C@@H]2CN(Cc3cccnc3)S(=O)(=O)[C@@H]2CC1,111.2
23,N#Cc1cccc(CS(=O)(=O)NCC(O)Cc2ccccc2)c1 (stereo not given),-5.845
24,COCCN(Cc1cnn(C)c1)Cc1ccc(C)o1,2.974
25,Cc1cnc(N2CC[C@H]3[C@@H]2CCC(=O)N3c2cccnc2)nc1.O=C(O)C(F)(F)F.O=C(O)C(F)(F)F,-6.762
26,Cc1cccc(CS(=O)(=O)NCC(O)Cc2ccccc2)c1 (stereo not given),2.043
27,COC[C@]12COC[C@H]1CN(C(=O)c1ccc(F)cc1C)C2,-9.416
28,O=C(COC[C@@H]1CC[C@H]2[C@H](CCN2Cc2ccco2)O1)N1CCCC1,94.38
29,COCCN1CCC(NCc2ccc(C#N)cc2)C1 (stereo not given),-5.015
30,COc1cccc2c1OCCCN(Cc1ccc(C(N)=O)c(=O)[nH]1)C2,-4.223
